# PubChem BioAssay (NCATS)
# Several values for one entry are separate records, joined by “and”; a condition that tells them apart may be missing. Equal values may be shown once. Inconclusive results are not listed. Unmarked numbers belong to inactive results. Activity calls are given as the source filed them. The call rests on the fitted dose curve; in most records, active means well fitted activation curve with a large enough effect; inconclusive means small, poorly fitted or top-dose-only effect; inactive means no such curve, though single readings can be large or run the other way.
# Molecular target: Cellular tumor antigen p53 (Homo sapiens) (UniProt P04637)
# Assay: Primary qHTS for small molecule compounds that upregulate eGFP-tagged delta133p53alpha (in N-terminal) cells. (AID 2060322); further: nearly all actives have a fitted effect of over 75% in size;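 on activation: cells pre-induced with doxycycline then dosed without doxycycline; series mostly up to about 56 µM; 0% = DMSO vehicle and 100% = reference activator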
# Settings: NCI-H358 eGFP-delta133p53alpha fluorescence, 24 h; activation: hits give high values
# From the text: Assay Development and Screening Technology
# National Center for Advancing Translational Sciences (NCATS),
# National Institute of Health (NIH), Rockville, Maryland
# Cellular senescence (CS) is one of the hallmarks of aging and age-related diseases. Senescent cells are characterized by an irreversible growth arrest, an increase in senescence-associated beta-galactosidase (SA-beta-gal) activity and p16INK4a expression, an activation of the DNA damage response pathways, and the emergence of a senescence-associated secretory phenotype (SASP).
# Delta133p53alpha, a human/primate-specific p53 protein isoform, delays or inhibits the induction of CS and SASP in various types of human cells, including progeria-derived fibroblasts, primary normal astrocytes, and CD8+ T lymphocytes. Induction of delta133p53alpha with small molecule compounds may provide therapeutic opportunities for inhibition of senescence/SASP-associated pathologies in progeria syndromes, astrocyte-mediated neuroprotection in neurodegenerative diseases, and possibly prevention and treatment of a wider range of senescence- and aging-associated diseases.
# Here we report the development and validation of a cell-based quantitative high throughput screening (qHTS) assay in 1,536-well format. This qHTS assay uses the NCI-H358 cell line with doxycycline-inducible expression of enhanced green fluorescent protein (eGFP)-tagged delta133p53alpha, which allows efficient and highly quantitative measurement of the protein levels.
# PROTOCOL TABLE (as described by Inglese J, Shamu CE and Guy RK. 2007)
# SEQUENCE No. (e.g., 1, 2, 3, etc.); […] (e.g., Cells, Incubation, Reagent, etc.); VALUE; DESCRIPTION.
# 1; Cells; 4uL; 800 doxycycline treated cells / well in doxycycline-free media, 1536-well black, clear-bottom low base Aurora microplates.
# 2; Compounds; 23 nL; Kalypsis pin tool (Wako) equipped with 1536-well pin heads, 5-azacytidine positive control.
# 3; Incubation; 24 hr; 37C, 5% CO2; 95% relative humidity.
# 4; Aspiration; 1x; BioTek EL406 washer dispenser (Agilent).
# 5; Fixing; 3.5% paraformaldehyde, BioTek EL406 washer dispenser (Agilent).
# 6; Washing; 1x PBS; BioTek EL406 washer dispenser (Agilent).
# 7; Nuclei staining; 1:1000 dilution of Hoechst 33342 (Thermofisher), BioTek EL406 washer dispenser (Agilent).
# 8; Incubation; 20 min; in the dark at room temperature.
# 9; Washing; 2x, 1x PBS (ThermoFisher), BioTek EL406 washer dispenser (Agilent).
# 10; Reagent; 10 uL; 1x PBS per well, sealed with clear adhesive tape.
# NOTES (numbers refer to sequence numbers above).
# 1. NCI-H358 cells expressing eGFP-tagged delta133p53alpha were grown in T75 culture flasks and treated with doxycycline for 24h, at 10 ng/ml for eGFP-D133p53a cells (N-terminal cell) and 100 ng/ml for D133p53a-eGFP cells (C-terminal cells). Cells were trypsinized, counted using a Counted 3 Automated Cell Counter (Thermo Fisher), and diluted to a concentration of 200,000 cells/ml. A Multidrop Combi Reagent Dispenser (ThermoFisher) was used to dispense 800 cells/well in […] of doxycycline-free media, into 1536-well black/clear bottom low base plates (AuroraMicroplates).
# 2. After plating cells, 23 nl of compound library, DMSO vehicle control or positive control (5-azacytidine) were transferred by Pin Tool (Wako). The plate map layout was the same for each plate: (column 1) non-doxycycline treated cells + DMSO vehicle control; (column 2) doxycycline treated cells + DMSO vehicle control baseline; (column 3) doxycycline treated cells + positive control 57.5 uM final concentration 5-azacytidine; (column 4) doxycycline treated cells + serial dilution of 5-azacytidine, 16-point 1:2 titration spanning 1.8 nM to […] final concentration; (columns 5-48) doxycycline treated cells + titration of library compounds.
# 3. Cells were incubated at 37 °C, 5 % CO2, 95% RH with breathable metal lid for 24h.
# 4-10. […] After two washes, 10 ul of 1X PBS (Thermo Fisher) was dispensed to each well. Clear adhesive plate seals (VWR) were applied and plates stored at 4 °C.
# 11. […]
# Potency means the concentration at half of the fitted maximal effect.
# Sequence of Cellular tumor antigen p53 (Homo sapiens) (P04637 whole entry, looked up): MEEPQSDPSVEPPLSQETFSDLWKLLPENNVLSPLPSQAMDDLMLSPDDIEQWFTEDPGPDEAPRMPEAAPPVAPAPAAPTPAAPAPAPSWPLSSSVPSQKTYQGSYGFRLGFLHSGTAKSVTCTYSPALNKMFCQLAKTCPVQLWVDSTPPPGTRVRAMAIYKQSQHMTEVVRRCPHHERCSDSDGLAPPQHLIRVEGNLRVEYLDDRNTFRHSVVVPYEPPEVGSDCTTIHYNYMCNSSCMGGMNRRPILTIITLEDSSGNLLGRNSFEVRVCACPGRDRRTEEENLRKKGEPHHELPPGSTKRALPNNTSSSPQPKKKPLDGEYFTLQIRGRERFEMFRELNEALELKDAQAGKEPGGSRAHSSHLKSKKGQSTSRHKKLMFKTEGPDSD
Structure (SMILES),activation,Potency
CCCCS(=N)(=O)CCC(N)C(=O)O (stereo not given),-49.8%,
CCOc1ccc(-c2nn3ncccc3c2-c2ccc(S(C)(=O)=O)cc2)cc1,-4.46%,
Oc1ccc(CC2NCCc3cc(O)c(O)cc32)cc1 (stereo not given),-12.9%,
COc1cc2c(cc1Cc1cccc(Cl)c1F)c(=O)c(C(=O)O)cn2[C@H](CO)C(C)C,-15%,
CC1CCC2(C(=O)OC3OC(CO)C(O)C(O)C3O)CCC3(C)C(=CCC4C5(C)CCC(O)C(C)(CO)C5CCC43C)C2C1(C)O (stereo not given),-6.87%,
CCc1cc(-c2n[nH]c(C)c2-c2ccc3c(c2)OCCO3)c(O)cc1O,2.7%,
O=C(/C=C/c1ccc(O)cc1)N[C@@H](Cc1ccc(O)cc1)C(=O)O,2.29%,
Nc1ncnc2c1ncn2[C@@H]1O[C@H](CO)C[C@H]1O,,12 µM (active)
C=C[C@](C)(O)CC[C@H]1C(C)=CC(=O)[C@H]2C(C)(C)CCC[C@]12C,3.57%,
Cc1ccccc1C(=O)N1CC/C(=N\OS(=O)(=O)O)c2ccc(Cl)cc21,-1.67%,
CCNC(=O)[C@H]1O[C@@H](n2cnc3c(N)nc(NCCc4ccc(CCC(=O)O)cc4)nc32)[C@H](O)[C@H]1O,29.2%,
COc1cc(CCc2ccc(OCC=C(C)C)cc2)cc(OC)c1OC,-17.6%,
CCOc1ccc(Cc2nccc3cc(OCC)c(OCC)cc23)cc1OCC,-22.6%,
CCOc1ncc(S(=O)(=O)N2CCN(CC)CC2)cc1-c1nc2c(CC)n(CCOC)nc2c(=O)[nH]1,-9.07%,
NC(=NCCCCCCN=C(N)N=C(N)Nc1ccc(Cl)cc1)N=C(N)Nc1ccc(Cl)cc1,19.1%,
Nc1ncnc2c1ncn2[C@@H]1O[C@H](COP(=O)(O)CP(=O)(O)OP(=O)(O)O)[C@@H](O)[C@H]1O,7.87%,
COC1=C(OC)C(=O)C(CC=C(C)CCC=C(C)CCC=C(C)CCC=C(C)CCC=C(C)CCC=C(C)CCC=C(C)CCC=C(C)CCC=C(C)CCC=C(C)C)=C(C)C1=O,0.831%,
C/C=C(\C)C(=O)O[C@@H]1CC2[C@@H](CC=C3C[C@@H](O[C@H]4C[C@H](OC)[C@H](O[C@H]5C[C@H](OC)[C@H](O[C@@H]6O[C@H](C)[C@@H](O[C@H]7C[C@H](OC)[C@H](O[C@@H]8O[C@H](CO)[C@@H](O)[C@H](O)[C@H]8O)[C@@H](C)O7)[C@H](OC)[C@H]6O)[C@@H](C)O5)[C@@H](C)O4)CC[C@@]32C)[C@@]2(O)CC[C@H](C(C)=O)[C@@]12C (stereo not given in full),9.92%,
CN1CCOC(c2ccccc2)c2ccccc2C1 (stereo not given),0.837% and 6.21%,
CC(C)(C)[N+]([O-])=Cc1ccc(S(=O)(=O)O)cc1S(=O)(=O)O,-9.61%,

Structure (SMILES),activation,Potency
C[C@H]1CC(=O)C2=C(C1)C(O)C(O)[C@@]1(O)[C@H]2C(=O)c2cccc(O)c2[C@@H]1O (stereo not given in full),3.05%,
Fc1cccc(/C=N/N=C/c2cccc(F)c2)c1,-12.5%,
C=C1CCC2C(C)(C(=O)O)CCCC2(C)C1CC/C(C)=C\CO (stereo not given),15.2%,
O=C1NC(=O)C(=Cc2ccc3nccc(-c4ccncc4)c3c2)S1,3.34%,
Cc1cc(C(=O)Nc2cccc(C(=O)Nc3cccc(C(F)(F)F)c3)c2)on1,-7.16%,
C=C(C)C(=O)O[C@H]1C[C@@](C)(OC(C)=O)[C@@]2(O)CC[C@@](C)(O)[C@H](OC(C)=O)[C@@]23OC(=O)C(COC)=C13,-9.16%,
CCC(C)(CN(C)C)OC(=O)c1ccccc1 (stereo not given),-10.9%,
NCCCC[C@H](N[C@@H](CCc1ccccc1)C(=O)O)C(=O)N1CCC[C@H]1C(=O)O,-3.95%,
C/C(=C\CCC(C)(O)c1ccc(C)cc1)C(=O)O (stereo not given),-12.2%,
NC(C(=O)N[C@@H]1C(=O)N2C(C(=O)O)=C(Cl)CS[C@H]12)c1ccccc1 (stereo not given in full),6.44%,
CC1=C(C(=O)O)N2C(=O)[C@@H](NC(=O)[C@H](N)c3ccccc3)[C@H]2SC1,-27.6%,
O=C(Cc1ccccc1)OC[C@H]1O[C@H](O[C@H]2O[C@H](CO)[C@@H](O)[C@H](O)[C@H]2O)[C@H](O)[C@@H](O)[C@@H]1O,-3.05%,
COc1cc(C(C)=O)ccc1O[C@@H]1O[C@H](CO[C@@H]2OC[C@@H](O)[C@H](O)[C@H]2O)[C@@H](O)[C@H](O)[C@H]1O,9.16%,
C=C1C(=CC=C2CCC[C@]3(C)[C@@H]([C@H](C)CCCC(C)(C)O)CC[C@@H]23)C[C@@H](O)C[C@@H]1O,-4.26%,
Nc1cc(C(Cl)=C(Cl)Cl)c(S(N)(=O)=O)cc1S(N)(=O)=O,44.6%,
Cc1ccc(S(=O)(=O)N2CCC[C@H]2c2ccc(F)cc2)cc1,8.93%,
CC1(C)S[C@H]2[C@H](NC(=O)[C@@H](N)c3ccc(O)cc3)C(=O)N2[C@@H]1C(=O)O,-5.39%,
Clc1ccc2c(c1)C1=NCCN1c1c(-c3noc(C4CC4)n3)ncn1-2,-0.477%,
CCCn1c(=O)c2[nH]c(-c3ccc(OCC(=O)O)cc3)nc2n(CCC)c1=O,-5.73%,
CC1(CO)CCCC2(C)C1C(OC(=O)c1ccccc1)CC1C(=O)OCC12O (stereo not given),-20.6%,
